# Hits are enriched below; roughly 11% of the tested compounds scored in any of these assays.
# HP1b binding inh = blocks HP1-beta chromodomain binding to methylated histone tails. P83916. AlphaScreen HP1-beta / biotin-H3K9me3 peptide binding. Potency, µM (highest dose often 114 µM), for inactives: at the highest dose activity change, negative = inhibition, most hits filed as inhibitors. hit rate 0.56% among 390,000; further: potency means the concentration at half of the fitted maximal effect; nearly all actives have a fitted effect of over 70% in size
#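 Compound inhibition of the preformed complex between 50 nM HP1-beta and 50 nM biotinylated H3K9me3 peptide was read by AlphaScreen. Buffer was PBS pH 7.4 with 0.01% Tween-20. Incubations ran 30 min at room temperature, with 10 ug/mL donor/acceptor beads.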
# PI5P4Ka inh = inhibitors of human PI5P4K alpha. P48426. PI5P4Kalpha enzyme, ADP-Glo luminescence, 60 min; active compounds read low. max response, %. hit rate 1.2% among 330,000. AID 652105; active means max response of -50% or lower; inconclusive means between -30% and -50%; inactive means -30% or higher; further: value at the top dose of about 77 µM; on the % scale 0 is the no-effect control and ±100 the full control effect
#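 PI5P4Kalpha ADP-Glo assay; 5 microM ATP final; 60 min RT reaction; HEPES pH 7.4/EGTA/CHAPS, 5% DMSO; controls lacking substrate or enzyme; luminescent end-point.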
# G9a inh = blocks human histone lysine methyltransferase G9a | Q96KQ7 | G9a H3K9 monomethylation, AlphaScreen, 2 h | Potency, µM (doses to about 102 µM), inactives show top-dose activity, negative = inhibition, actives largely listed as inhibitors | hit rate 8.8% among 350,000 | AID 504332; further: potency means the concentration at half of the fitted maximal effect; on the % scale 0 is the no-effect control and ±100 the full control effect; nearly all actives have a fitted effect of over 75% in size
#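 G9a (20 nM) preincubated 15 min RT with compounds, then 500 nM biotinylated H3K9 peptide and 20 uM SAM added; 2 h RT reaction. Monomethyl-H3K9 product detected by AlphaScreen with anti-H3K9me1 antibody, streptavidin donor and anti-rabbit IgG acceptor beads.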
# BAZ2B block = blocks human BAZ2B; AlphaScreen BAZ2B-H3K14Ac peptide displacement; Potency, µM (series often up to 114 µM), for inactives: at the highest dose activity change, negative = inhibition, hits mostly inhibitors; hit rate 4.4% among 360,000; AID 504333; further: potency means the concentration at half of the fitted maximal effect; on the % scale 0 is the no-effect control and ±100 the full control effect; nearly all actives have a fitted effect of over 60% in size
#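 BAZ2B 50 nM plus b-H3(5-23)K14Ac 50 nM, PBS pH 7.4/0.01% Tween-20, 30 min RT; compound added (max 110 uM), 30 min RT; streptavidin donor/Ni-chelate acceptor beads 10 ug/mL final, 20 min dark; AlphaScreen read.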
# JMJD2A Tudor inh = inhibitors of human JMJD2A Tudor domain; O75164; AlphaScreen JMJD2A-Tudor / H3K4me3 peptide binding; Potency, µM (highest dose often 114 µM), for the others: top-dose activity change, negative = inhibition, actives largely listed as inhibitors; hit rate 4.4% among 390,000; AID 504339; further: potency means the concentration at half of the fitted maximal effect; on the % scale 0 is the no-effect control and ±100 the full control effect; nearly all actives have a fitted effect of over 50% in size
# L3MBTL1 inh = L3MBTL1 (human) inhibition | AlphaScreen L3MBTL1–H3K9me1 peptide binding | hit rate 0.66% among 230,000 | Potency, µM (titrated, usually from 57.1 µM), for the others: at the highest dose activity, negative = inhibition, actives largely listed as inhibitors | AID 485360; further: potency means the concentration at half of the fitted maximal effect; on the % scale 0 is the no-effect control and ±100 the full control effect; nearly all actives have a fitted effect of over 60% in size
# Target sequence (Q9Y468 whole entry, looked up): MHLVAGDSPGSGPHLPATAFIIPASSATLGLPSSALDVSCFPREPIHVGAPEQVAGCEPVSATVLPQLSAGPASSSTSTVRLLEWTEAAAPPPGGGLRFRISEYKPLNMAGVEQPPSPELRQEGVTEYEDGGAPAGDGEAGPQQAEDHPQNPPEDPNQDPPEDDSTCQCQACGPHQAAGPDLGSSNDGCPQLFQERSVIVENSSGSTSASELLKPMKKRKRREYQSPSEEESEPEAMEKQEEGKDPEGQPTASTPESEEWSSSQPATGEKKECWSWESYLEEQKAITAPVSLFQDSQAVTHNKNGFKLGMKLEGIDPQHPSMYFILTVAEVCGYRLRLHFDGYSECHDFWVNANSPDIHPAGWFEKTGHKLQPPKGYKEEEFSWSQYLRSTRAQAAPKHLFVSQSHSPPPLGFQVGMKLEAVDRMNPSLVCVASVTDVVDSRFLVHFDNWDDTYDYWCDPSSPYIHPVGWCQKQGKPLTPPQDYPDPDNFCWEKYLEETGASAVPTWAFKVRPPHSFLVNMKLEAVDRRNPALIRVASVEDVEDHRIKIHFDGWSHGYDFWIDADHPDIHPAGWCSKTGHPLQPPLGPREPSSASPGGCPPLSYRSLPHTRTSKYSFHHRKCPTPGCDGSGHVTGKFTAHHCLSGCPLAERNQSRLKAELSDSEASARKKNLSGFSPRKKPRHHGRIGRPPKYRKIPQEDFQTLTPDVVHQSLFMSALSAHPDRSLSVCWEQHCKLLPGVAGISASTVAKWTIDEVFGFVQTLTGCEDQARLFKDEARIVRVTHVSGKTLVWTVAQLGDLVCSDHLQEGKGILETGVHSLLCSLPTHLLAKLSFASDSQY
#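 L3MBTL1 50 nM + b-AHA-H3(1-15)K9me1 75 nM, 30 min RT; compound added, 30 min RT; streptavidin donor/Ni-chelate acceptor beads 10 ug/mL each final, 30 min RT dark; AlphaScreen read.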
# Starred values were filed as active, the others as inactive; ? = inconclusive; . = no result shown; [ ] = dose if it differs, or a comment. Unless noted, the call rests on the fitted dose curve; in most records, active means well fitted inhibition curve with a large enough effect; inconclusive means small, poorly fitted or top-dose-only effect; inactive means no such curve, though single readings can be large or run the other way.
SMILES,HP1b binding inh,PI5P4Ka inh,G9a inh,BAZ2B block,JMJD2A Tudor inh,L3MBTL1 inh
Cc1ccc(C)c(N2CCN(c3ccc4cc(S(=O)(=O)N5CCCCC5)ccc4n3)CC2)c1,35%,3,?,?,11%,.
Cc1cc(N=Cc2c(O)ccc3cc(Br)ccc23)no1,?,-19,1.4µM*,10%,1.8µM*,-2%
O=C(NCCc1nc2ccccc2n1CCOc1ccc(Cl)cc1)C1CCCCC1,30%,.,10%[59 µM],-2%,-14%,.
Cc1ccc2c(c1)CC1(CN2C)C(=O)OC2(CCCCC2)OC1=O,62%,-2,50µM*,2%,-22%[57.1 µM],-5%
COc1ccc(/C(O)=C2\C(=O)C(=O)N(Cc3ccco3)C2c2cc(OC)ccc2OC)cc1 (centres undefined),3%,.,-81%[59 µM],?,89µM*,4%
COCCNC(=O)COc1cccc(Oc2ccccc2)c1,12%,.,-1%[12.7 µM],-6%,-10%,-3%
COC(=O)CN(C(=S)Nc1ccc(F)cc1)C1CC(=O)N(c2ccc(OC)cc2)C1=O (centres undefined),1%,.,40µM*,4%,-26%,5%
CCNC(=S)NNC(=O)c1ccc(OC)cc1,77%,1,6%,-15%,-3%,1%
O=C(Nc1cccc2cccnc12)c1ccccc1[N+](=O)[O-],20%,.,-35%[59 µM],2%[57.1 µM],-11%,.
Cc1ccc(/C=C(/NC(=O)c2ccccc2)C(=O)NCCc2c[nH]c3ccccc23)o1,-14%,3,45µM*,?,-34%,-15%
COc1cc(C2c3c(-c4cc(C)ccc4O)n[nH]c3C(=O)N2CCCO)ccc1OCCC(C)C (centres undefined),30%,.,-1%[59 µM],-18%,-27%,.
O=C(CNC(=O)c1ccc2ccccc2c1)OC(C(=O)Nc1cc(C(F)(F)F)ccc1Cl)c1ccccc1 (centres undefined),.,.,.,.,-18%,.
CCC(C)NC(=O)c1ccc2c(c1)N=C(C)c1cc(C)ccc1S2 (centres undefined),13%,.,?,-26%,-20%,.
NC(N)=N/N=C(\N=Nc1ccccc1)c1cccc2cccnc12,3%,8,.,.,?,.
NC(=O)[C@@H]1[C@@H]2C(=O)N(c3ccc(F)cc3)C(=O)[C@@H]2[C@H]2C=Cc3ccccc3N21,?,-16,8.9µM*,-36%,-34%,.
Cc1ccc(S(=O)(=O)Nc2cc(Cl)c3oc4c(c3c2)C(=O)CC(C)(C)C4)cc1,37%,.,-2%[59 µM],-14%,-7%,.
CC(=O)Nc1ccc(S(=O)(=O)N2CCC(N3CCCC3)CC2)cc1,?,-7,50µM*,?,3.5µM*,.
O=C(CN1CCN(c2cccc(Cl)c2)CC1)Nc1nccs1,23%,4,40µM*,?,-6%,3%
NN1C(=O)/C(=C2/Sc3ccccc3N2CCCS(=O)(=O)O)SC1=S,-23%,?,40µM*,79µM*,?,-30%
CCOc1ccc(CCNC(=O)CS(=O)Cc2nc(-c3ccc(OC)cc3)oc2C)cc1OCC (centres undefined),31%,-1,50µM*,-13%,-19%,.
COc1ccccc1-n1cnc2cc(NCc3cccs3)ccc21,?,-10,?,45µM*,45µM*,.
O=C(CCS(=O)(=O)c1ccc(Br)cc1)Nc1ccc2c(c1)OCO2,?,.,?,50µM*,50µM*,?
CCc1ccc(-c2nc(CS(=O)CC(=O)NCc3ccc4c(c3)OCO4)c(C)o2)cc1 (centres undefined),16%,-9,40µM*,-32%,-25%,.
Clc1ncc2[nH]cnc2n1,18%,-5,-12%,0%,0%[11.4 µM],.
Cc1cccc(NC(=O)Cn2nc(N3CCN(c4ccccc4)CC3)ccc2=O)c1C,19%,.,0%[59 µM],-5%,-16%,.
O=[N+]([O-])c1cc(C(F)(F)F)ccc1N1CCN(CCO)CC1,18%,4,4%,-3%,-18%,9%
CCOC(=O)C1(C)CCCCCN1C(=O)c1ccc(OC)c(C(F)(F)F)c1 (centres undefined),.,-4,.,.,.,.
Cc1cccc(S(=O)(=O)c2cn(C)c3cc(N4CCN(c5ccc(F)cc5)CC4)c(F)cc3c2=O)c1,29%,.,2%[59 µM],-4%,-17%,.
Cc1c(Cl)cccc1NC(=O)CSc1ncc(S(=O)(=O)c2ccc(C(C)C)cc2)c(=O)[nH]1,26%,.,-13%[59 µM],?,-9%,.
CN(C1CCCCC1)S(=O)(=O)c1ccc2c(c1)c(=O)c(C(=O)N1CCN(c3ccccc3F)CC1)cn2C,5%,.,-3%[59 µM],.,-23%,.

# Bioassay records (PubChem)
